This is a sample that favours compounds with a hit; in the whole collection about 11% have one here.
HP1b chromo inh: inhibitors of HP1-beta chromodomain binding to methylated histone tails. AlphaScreen HP1-beta / biotin-H3K9me3 peptide binding. 390,000 tested, 0.56% active. AID 540317. Potency, µM (doses to about 114 µM), for inactives: at the highest dose activity change, negative = inhibition, most hits filed as inhibitors; also: nearly all actives have a fitted effect of over 70% in size
Target sequence (P83916 whole entry, looked up): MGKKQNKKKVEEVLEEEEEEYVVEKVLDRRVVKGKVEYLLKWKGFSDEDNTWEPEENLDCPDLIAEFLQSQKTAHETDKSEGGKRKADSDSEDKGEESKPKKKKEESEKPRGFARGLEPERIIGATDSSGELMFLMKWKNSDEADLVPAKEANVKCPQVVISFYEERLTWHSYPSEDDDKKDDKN
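HP1-beta protein (50 nM final) preincubated 30 min at room temperature with biotinylated H3(1-18)K9me3 peptide (50 nM) in PBS pH 7.4, 0.01% Tween-20, then compound added for 30 min. AlphaScreen streptavidin donor/nickel chelate acceptor beads (10 ug/mL final), 30 min dark, luminescence read.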
BAZ2B block: blocks human BAZ2B | Potency, µM (series often up to 114 µM), for inactives: top-dose activity change, negative = inhibition, hits mostly inhibitors | AlphaScreen BAZ2B-H3K14Ac peptide displacement | 360,000 tested, 4.4% active | AID 504333; also: % is scaled to controls: 0 for no effect and ±100 for the full control effect; nearly all actives have a fitted effect of over 60% in size
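In this displacement format the biotinylated H3(5-23) peptide acetylated at Lys14 serves as ligand at 50 nM, with BAZ2B at 50 nM in PBS pH 7.4 containing 0.01% Tween-20. Donor and acceptor beads are 10 ug/mL final.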
VDR inhibitor: inhibitors of human vitamin D receptor; P11473; VDR-SRC2-3 peptide fluorescence polarization, 2 h; Potency, µM, for inactives: max response, negative = inhibition, hits mostly inhibitors; 400,000 tested, 0.93% active; also: % is scaled to controls: 0 for no effect and ±100 for the full control effect
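Measured by FP: displacement of SRC2-3 coactivator peptide from VDR by library compounds, following a two-hour ambient incubation.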
PLK1 PBD inh: PLK1 (human) polo-box domain binding inhibition. P53350. Plk1 PBD binding of FITC phosphopeptide, fluorescence polarization. Potency, µM, for the others: max response, negative = inhibition, hits mostly inhibitors. 360,000 tested, 2.8% active; also: series mostly up to about 57 µM; % is scaled to controls: 0 for no effect and ±100 for the full control effect; nearly all actives have a fitted effect of over 65% in size
G9a block: inhibitors of human histone lysine methyltransferase G9a. Q96KQ7. G9a H3K9 monomethylation, AlphaScreen, 2 h. Potency, µM (titrated, usually from 102 µM), for the others: at the top dose activity, negative = inhibition, hits mostly inhibitors. 350,000 tested, 8.8% active. AID 504332; also: % is scaled to controls: 0 for no effect and ±100 for the full control effect; nearly all actives have a fitted effect of over 75% in size
Target sequence (Q96KQ7 913-1193 limits assumed): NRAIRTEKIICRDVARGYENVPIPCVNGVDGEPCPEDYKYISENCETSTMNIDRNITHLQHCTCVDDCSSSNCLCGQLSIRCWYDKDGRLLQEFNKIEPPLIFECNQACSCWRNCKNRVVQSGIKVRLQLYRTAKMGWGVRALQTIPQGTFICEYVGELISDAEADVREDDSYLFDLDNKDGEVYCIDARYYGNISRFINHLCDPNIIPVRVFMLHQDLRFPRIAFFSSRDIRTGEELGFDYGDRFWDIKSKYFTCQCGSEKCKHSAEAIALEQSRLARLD
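Compounds were preincubated with 20 nM G9a for 15 min, after which biotinylated H3K9 peptide (500 nM) and SAM (20 uM) started a 2 h room-temperature reaction. Monomethylated product was quantified by antibody-based AlphaScreen chemiluminescence.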
JMJD2A Tudor inh: JMJD2A Tudor domain (human) inhibition. 390,000 tested, 4.4% active. Potency, µM (titrated, usually from 114 µM), for the others: at the highest dose activity change, negative = inhibition, most hits filed as inhibitors. AlphaScreen JMJD2A-Tudor / H3K4me3 peptide binding. AID 504339; also: % is scaled to controls: 0 for no effect and ±100 for the full control effect; nearly all actives have a fitted effect of over 50% in size
Numbers without * were called inactive; [ ] = remark or other dose. Calls follow the shape of the dose curve; as a rule, active = well fitted curve in the direction sought with a large enough effect; inconclusive = small, poorly fitted or top-dose-only effect, or another doubt; inactive = no such curve, though single readings can be large; an effect the other way counts as inactive or inconclusive. Potency is read from the fitted curve at half-maximal effect.

Results for COc1ccc(C2(C)NC(=O)N(CC(=O)Nc3c(C)n(C)n(-c4ccccc4)c3=O)C2=O)cc1 (stereo not drawn) ?
HP1b chromo inh: 16.9%; BAZ2B block: -1.7%; VDR inhibitor: 21.9%; PLK1 PBD inh: 1.7%; G9a block: 56.2µM*; JMJD2A Tudor inh: 4.1%

What do the screens show for `Cc1ccc(-c2n[nH]c(=S)n2/N=C/c2c(C)[nH]n(-c3ccccc3)c2=O)cc1`?
HP1b chromo inh: 12.6%; VDR inhibitor: -1.1%; PLK1 PBD inh: -16.0%; G9a block: 1.26µM*; JMJD2A Tudor inh: inconclusive

What do the screens show for `Cc1ccc[n+](-c2nc([O-])sc2C=O)c1`?
HP1b chromo inh: -15.0%; BAZ2B block: inconclusive; VDR inhibitor: 6.5%; PLK1 PBD inh: 13.4µM*; G9a block: inconclusive; JMJD2A Tudor inh: -23.3%[11.4 µM]

Results for CCc1ccc(CNC(=O)c2cnc(N3CCCCC3)c3ccccc23)cc1 ?
HP1b chromo inh: 58.3%[57 µM]; BAZ2B block: 28.5%; VDR inhibitor: 4.5%; G9a block: 59.7%[59 µM]; JMJD2A Tudor inh: 6.5%

Results for CCOc1ccc(-c2n[nH]c3c2C(c2cccs2)N(c2ccc(Br)cc2)C3=O)cc1 (stereo not drawn) ?
HP1b chromo inh: 16.1%; VDR inhibitor: -4.3%; G9a block: 1.5%[59 µM]; JMJD2A Tudor inh: -20.0%

What do the screens show for `Cc1ccc(NC(=O)COc2ccccc2C(=O)NCc2ccccc2)cc1`?
HP1b chromo inh: 26.9%; BAZ2B block: 9.2%; VDR inhibitor: 11.7%; PLK1 PBD inh: -2.6%; G9a block: 16.2%[2.33 µM]; JMJD2A Tudor inh: -14.4%

How did Cc1ccc(CN2CCSc3ccc(C(=O)NCc4ccco4)cc32)cc1 do in these assays?
HP1b chromo inh: -9.1%; BAZ2B block: -18.1%; VDR inhibitor: -4.4%; PLK1 PBD inh: -9.4%; G9a block: 70.8µM*; JMJD2A Tudor inh: -31.9%

What do the screens show for `O=C(O)c1cc(-c2ccccc2Cl)n[nH]1`?
HP1b chromo inh: 65.9%; BAZ2B block: -8.5%; VDR inhibitor: -1.3%; PLK1 PBD inh: -13.2%; G9a block: inconclusive; JMJD2A Tudor inh: -13.0%

How did CCOC(=O)C1(C)CCN1C(=O)c1ccc(OC)c(F)c1 (stereo not drawn) do in these assays?
PLK1 PBD inh: -6.0%

What do the screens show for `CC(=O)NC1C(=O)N(Cc2ccccc2)c2ccc(Br)cc21` (stereo not drawn)?
HP1b chromo inh: -18.9%; BAZ2B block: -27.2%; VDR inhibitor: inconclusive; PLK1 PBD inh: 26.7µM*; G9a block: 39.8µM*; JMJD2A Tudor inh: -14.7%[11.4 µM]

What do the screens show for `O=C(CSc1nnc2ccc(-c3ccco3)nn12)Nc1ccccc1F`?
HP1b chromo inh: 72.9%; BAZ2B block: inconclusive; VDR inhibitor: -21.0%; PLK1 PBD inh: -15.4%; G9a block: 14.1µM*; JMJD2A Tudor inh: -17.6%

What do the screens show for `Cc1ccc2c(c1)c(C)cc[n+]2Cc1ccccc1`?
HP1b chromo inh: 12.7%; BAZ2B block: 6.9%; VDR inhibitor: 8.1%; PLK1 PBD inh: -2.3%; G9a block: 50.1µM*; JMJD2A Tudor inh: -8.2%

What do the screens show for `COc1ccc(CC(=O)NCCc2ccc(OC)c(OC)c2)cc1`?
HP1b chromo inh: 20.9%; BAZ2B block: -12.7%; VDR inhibitor: -15.7%; PLK1 PBD inh: -0.2%; G9a block: 16.6%; JMJD2A Tudor inh: -8.4%

How did CCN(CC)c1ccc(NC(=O)Nc2ccccc2)cc1 do in these assays?
HP1b chromo inh: inconclusive; BAZ2B block: inconclusive; VDR inhibitor: -12.3%; PLK1 PBD inh: -3.1%; G9a block: 8.91µM*; JMJD2A Tudor inh: inconclusive

How did CC(C)C(OC(=O)c1cccs1)C(=O)NCc1ccco1 (stereo not drawn) do in these assays?
HP1b chromo inh: 17.6%; BAZ2B block: -0.4%; VDR inhibitor: -12.5%; PLK1 PBD inh: -7.2%; G9a block: -0.3%[12.7 µM]; JMJD2A Tudor inh: -19.1%

Screens deposited in PubChem BioAssay by National Center for Advancing Translational Sciences (NCATS).
